# According to ChEMBL document CHEMBL3433997, “St. Jude Leishmania screening dataset” (2016):
# Tests used:
# Assay type in all cases: functional
# [1] = molecular target: Solute carrier family 2, facilitated glucose transporter member 1 (Homo sapiens) (UniProt P11166); assay: ST_JUDE_LEISH: Cytotoxicity at 2uM final concentration against transgenic Leishmania Mexicana promastigotes LmGLUT1 that are glucose transport deficient and complemented with the human glucose transporter GLUT1. Activity is measured by DNA content using SYBR green in vitro
# Sequence of Solute carrier family 2, facilitated glucose transporter member 1 (Homo sapiens) (P11166 whole entry): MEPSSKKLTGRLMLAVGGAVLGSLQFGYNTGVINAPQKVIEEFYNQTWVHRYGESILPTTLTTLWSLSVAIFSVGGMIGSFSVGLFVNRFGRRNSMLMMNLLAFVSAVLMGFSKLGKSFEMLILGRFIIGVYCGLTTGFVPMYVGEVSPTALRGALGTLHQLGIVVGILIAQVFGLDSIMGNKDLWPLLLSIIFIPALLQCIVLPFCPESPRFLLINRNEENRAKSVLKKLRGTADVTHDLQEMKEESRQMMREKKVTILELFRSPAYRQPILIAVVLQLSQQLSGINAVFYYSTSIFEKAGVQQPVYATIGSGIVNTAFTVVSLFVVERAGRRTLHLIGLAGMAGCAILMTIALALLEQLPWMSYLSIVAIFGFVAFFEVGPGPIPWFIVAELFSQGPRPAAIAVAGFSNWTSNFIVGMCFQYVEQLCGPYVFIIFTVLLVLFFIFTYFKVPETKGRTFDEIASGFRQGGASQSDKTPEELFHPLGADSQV
# [2] = molecular target: Hexose transporter 1 (Plasmodium falciparum) (UniProt O97467); assay: ST_JUDE_LEISH: Cytotoxicity at 2uM final concentration against transgenic Leishmania Mexicana promastigotes LmPfHT that are glucose transport deficient and complemented with the Plasmodium falciparum hexose transporter. Activity is measured by DNA content using SYBR green in vitro
# [3] = molecular target: Glucose transporter (Leishmania mexicana) (UniProt O61059); assay: ST_JUDE_LEISH: Cytotoxicity at 2uM final concentration against transgenic Leishmania Mexicana promastigotes LmGT2 that are glucose transport deficient and complemented with the L. Mexicana glucose transporter 2. Activity is measured by DNA content using SYBR green in vitro
SMILES,inhibition [1] [%],inhibition [2] [%],inhibition [3] [%]
CCOC(=O)C1CCN(CCOc2cc(NC(=O)/C=C/c3ccccc3Cl)ccc2Br)CC1,8.71,6.51,7.58
COc1ccc(CCNCCCCCCNCCc2ccc(OC)c(OC)c2Cl)c(Cl)c1OC,0.05,-0.34,0.35
CN(CCCCNC(=O)/C=C/c1ccccc1)C1CC2(CCN(C(=O)OC(C)(C)C)CC2)c2ccccc21 (centres undefined),3.4,3.28,1.67
